Measured values as given in ChEMBL document CHEMBL1961873, “Compounds: GSK PKIS; Assays: Nanosyn kinase panel” (2012).

Key:
[1] = system: Proto-oncogene tyrosine-protein kinase receptor Ret (Homo sapiens), P07949 [Y791F]; conditions: at 1 µM
[2] = target: Macrophage-stimulating protein receptor (Homo sapiens) (UniProt Q04912); conditions: at 0.1 µM
[3] = target: Macrophage-stimulating protein receptor (Homo sapiens) (UniProt Q04912); conditions: at 1 µM
[4] = target: Proto-oncogene tyrosine-protein kinase ROS (Homo sapiens) (UniProt P08922); conditions: at 0.1 µM
Chain of Proto-oncogene tyrosine-protein kinase ROS (Homo sapiens) (P08922 whole entry): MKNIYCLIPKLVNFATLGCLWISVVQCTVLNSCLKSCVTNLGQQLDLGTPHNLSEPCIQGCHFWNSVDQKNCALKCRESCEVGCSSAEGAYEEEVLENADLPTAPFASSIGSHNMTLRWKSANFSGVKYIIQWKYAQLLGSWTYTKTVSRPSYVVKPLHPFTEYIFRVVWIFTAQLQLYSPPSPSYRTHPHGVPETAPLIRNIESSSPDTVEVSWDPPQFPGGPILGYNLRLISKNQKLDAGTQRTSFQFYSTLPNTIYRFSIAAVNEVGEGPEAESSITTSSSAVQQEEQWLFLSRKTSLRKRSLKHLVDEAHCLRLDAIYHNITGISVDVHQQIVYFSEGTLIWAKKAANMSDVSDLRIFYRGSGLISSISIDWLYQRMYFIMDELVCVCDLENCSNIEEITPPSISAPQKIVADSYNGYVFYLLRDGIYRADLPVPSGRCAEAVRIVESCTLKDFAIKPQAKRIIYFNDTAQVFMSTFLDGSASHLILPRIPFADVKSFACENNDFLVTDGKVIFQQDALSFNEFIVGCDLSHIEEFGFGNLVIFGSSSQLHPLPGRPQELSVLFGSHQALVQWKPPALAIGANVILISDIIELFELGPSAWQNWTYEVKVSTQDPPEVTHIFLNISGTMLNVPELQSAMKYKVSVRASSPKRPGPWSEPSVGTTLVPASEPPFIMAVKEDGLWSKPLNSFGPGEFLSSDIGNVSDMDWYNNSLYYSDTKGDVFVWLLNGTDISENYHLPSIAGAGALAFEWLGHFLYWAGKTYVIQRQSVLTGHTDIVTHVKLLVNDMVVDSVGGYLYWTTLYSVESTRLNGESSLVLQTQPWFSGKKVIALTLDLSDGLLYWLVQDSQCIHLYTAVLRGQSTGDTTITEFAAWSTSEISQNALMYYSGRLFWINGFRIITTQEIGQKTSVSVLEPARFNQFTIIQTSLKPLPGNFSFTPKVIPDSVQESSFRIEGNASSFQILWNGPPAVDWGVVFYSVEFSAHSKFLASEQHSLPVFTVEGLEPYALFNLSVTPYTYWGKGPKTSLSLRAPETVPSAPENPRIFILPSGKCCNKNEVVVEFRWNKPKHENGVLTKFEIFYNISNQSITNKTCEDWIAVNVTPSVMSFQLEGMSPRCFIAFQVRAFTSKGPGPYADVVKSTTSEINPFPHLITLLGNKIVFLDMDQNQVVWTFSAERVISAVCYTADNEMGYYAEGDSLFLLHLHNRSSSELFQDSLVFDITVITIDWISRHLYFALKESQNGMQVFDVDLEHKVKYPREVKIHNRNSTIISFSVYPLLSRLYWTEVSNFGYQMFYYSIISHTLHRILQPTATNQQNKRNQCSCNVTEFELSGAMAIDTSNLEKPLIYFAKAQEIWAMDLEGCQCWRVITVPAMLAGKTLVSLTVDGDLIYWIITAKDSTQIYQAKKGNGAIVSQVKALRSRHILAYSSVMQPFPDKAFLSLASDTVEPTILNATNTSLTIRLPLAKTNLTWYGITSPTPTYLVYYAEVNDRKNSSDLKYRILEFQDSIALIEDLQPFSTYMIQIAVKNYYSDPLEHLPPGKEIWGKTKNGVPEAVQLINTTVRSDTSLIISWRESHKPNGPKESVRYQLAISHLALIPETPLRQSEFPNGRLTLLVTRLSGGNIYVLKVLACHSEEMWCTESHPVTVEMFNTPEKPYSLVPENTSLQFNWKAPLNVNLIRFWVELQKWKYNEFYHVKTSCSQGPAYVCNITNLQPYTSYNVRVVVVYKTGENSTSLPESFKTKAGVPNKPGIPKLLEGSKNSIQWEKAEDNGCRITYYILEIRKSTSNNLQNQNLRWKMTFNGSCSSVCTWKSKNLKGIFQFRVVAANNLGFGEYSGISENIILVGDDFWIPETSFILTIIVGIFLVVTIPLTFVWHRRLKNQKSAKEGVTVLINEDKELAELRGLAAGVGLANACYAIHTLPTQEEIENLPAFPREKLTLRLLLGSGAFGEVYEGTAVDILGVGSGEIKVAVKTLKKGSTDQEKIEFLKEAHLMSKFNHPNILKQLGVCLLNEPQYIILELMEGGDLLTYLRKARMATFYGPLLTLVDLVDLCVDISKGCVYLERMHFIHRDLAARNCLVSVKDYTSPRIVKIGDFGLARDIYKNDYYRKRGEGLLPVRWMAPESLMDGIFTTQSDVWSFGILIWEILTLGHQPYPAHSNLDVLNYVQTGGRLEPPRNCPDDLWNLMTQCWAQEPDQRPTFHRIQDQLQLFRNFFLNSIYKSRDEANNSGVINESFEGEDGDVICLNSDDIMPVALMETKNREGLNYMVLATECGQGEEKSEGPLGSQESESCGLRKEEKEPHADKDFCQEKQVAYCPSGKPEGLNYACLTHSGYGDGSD

[5] = target: Proto-oncogene tyrosine-protein kinase ROS (Homo sapiens) (UniProt P08922); conditions: at 1 µM
[6] = target: Proto-oncogene tyrosine-protein kinase Src (Homo sapiens) (UniProt P12931); conditions: at 0.1 µM
[7] = target: Proto-oncogene tyrosine-protein kinase Src (Homo sapiens) (UniProt P12931); conditions: at 1 µM
[8] = target: Tyrosine-protein kinase Srms (Homo sapiens) (UniProt Q9H3Y6); conditions: at 0.1 µM
Chain of Tyrosine-protein kinase Srms (Homo sapiens) (Q9H3Y6 whole entry): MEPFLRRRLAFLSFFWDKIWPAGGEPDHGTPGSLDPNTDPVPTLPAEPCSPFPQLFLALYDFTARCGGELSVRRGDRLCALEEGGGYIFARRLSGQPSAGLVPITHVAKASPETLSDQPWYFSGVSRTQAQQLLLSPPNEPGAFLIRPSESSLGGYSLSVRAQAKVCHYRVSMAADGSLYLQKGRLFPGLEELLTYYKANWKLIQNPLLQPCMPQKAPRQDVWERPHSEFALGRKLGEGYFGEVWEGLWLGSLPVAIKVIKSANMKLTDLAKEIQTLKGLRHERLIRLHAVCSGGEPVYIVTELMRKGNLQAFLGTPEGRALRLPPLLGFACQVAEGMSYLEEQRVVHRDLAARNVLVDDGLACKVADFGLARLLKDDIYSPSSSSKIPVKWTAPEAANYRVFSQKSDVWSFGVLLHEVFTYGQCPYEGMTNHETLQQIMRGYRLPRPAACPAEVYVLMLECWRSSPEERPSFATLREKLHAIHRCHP

[9] = target: Tyrosine-protein kinase Srms (Homo sapiens) (UniProt Q9H3Y6); conditions: at 1 µM
[10] = target: Tyrosine-protein kinase SYK (Homo sapiens) (UniProt P43405); conditions: at 0.1 µM
[11] = target: Tyrosine-protein kinase SYK (Homo sapiens) (UniProt P43405); conditions: at 1 µM
[12] = target: T1, Tyrosine-protein kinase Tec (Homo sapiens) (UniProt P42680); conditions: at 0.1 µM
T1 sequence (whole entry): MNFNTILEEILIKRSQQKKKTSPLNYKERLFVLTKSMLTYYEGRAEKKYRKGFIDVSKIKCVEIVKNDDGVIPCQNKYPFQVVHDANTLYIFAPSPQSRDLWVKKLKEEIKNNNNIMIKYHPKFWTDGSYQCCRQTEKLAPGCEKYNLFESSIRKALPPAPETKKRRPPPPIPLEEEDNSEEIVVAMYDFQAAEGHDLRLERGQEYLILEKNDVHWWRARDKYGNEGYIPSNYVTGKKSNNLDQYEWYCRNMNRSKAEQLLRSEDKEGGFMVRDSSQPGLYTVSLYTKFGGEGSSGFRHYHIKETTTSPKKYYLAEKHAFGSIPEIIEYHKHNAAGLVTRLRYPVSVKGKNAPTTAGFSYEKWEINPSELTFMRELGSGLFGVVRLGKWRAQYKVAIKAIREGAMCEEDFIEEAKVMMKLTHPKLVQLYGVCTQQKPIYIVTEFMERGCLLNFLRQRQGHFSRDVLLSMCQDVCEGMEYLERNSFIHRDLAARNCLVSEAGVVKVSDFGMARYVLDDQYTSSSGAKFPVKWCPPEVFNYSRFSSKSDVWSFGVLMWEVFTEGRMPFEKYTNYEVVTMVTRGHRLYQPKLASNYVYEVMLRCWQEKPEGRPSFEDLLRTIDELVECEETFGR

[13] = target: T1, Tyrosine-protein kinase Tec (Homo sapiens); conditions: at 1 µM
[14] = target: Angiopoietin-1 receptor (Homo sapiens) (UniProt Q02763); conditions: at 0.1 µM
Chain of Angiopoietin-1 receptor (Homo sapiens) (Q02763 whole entry): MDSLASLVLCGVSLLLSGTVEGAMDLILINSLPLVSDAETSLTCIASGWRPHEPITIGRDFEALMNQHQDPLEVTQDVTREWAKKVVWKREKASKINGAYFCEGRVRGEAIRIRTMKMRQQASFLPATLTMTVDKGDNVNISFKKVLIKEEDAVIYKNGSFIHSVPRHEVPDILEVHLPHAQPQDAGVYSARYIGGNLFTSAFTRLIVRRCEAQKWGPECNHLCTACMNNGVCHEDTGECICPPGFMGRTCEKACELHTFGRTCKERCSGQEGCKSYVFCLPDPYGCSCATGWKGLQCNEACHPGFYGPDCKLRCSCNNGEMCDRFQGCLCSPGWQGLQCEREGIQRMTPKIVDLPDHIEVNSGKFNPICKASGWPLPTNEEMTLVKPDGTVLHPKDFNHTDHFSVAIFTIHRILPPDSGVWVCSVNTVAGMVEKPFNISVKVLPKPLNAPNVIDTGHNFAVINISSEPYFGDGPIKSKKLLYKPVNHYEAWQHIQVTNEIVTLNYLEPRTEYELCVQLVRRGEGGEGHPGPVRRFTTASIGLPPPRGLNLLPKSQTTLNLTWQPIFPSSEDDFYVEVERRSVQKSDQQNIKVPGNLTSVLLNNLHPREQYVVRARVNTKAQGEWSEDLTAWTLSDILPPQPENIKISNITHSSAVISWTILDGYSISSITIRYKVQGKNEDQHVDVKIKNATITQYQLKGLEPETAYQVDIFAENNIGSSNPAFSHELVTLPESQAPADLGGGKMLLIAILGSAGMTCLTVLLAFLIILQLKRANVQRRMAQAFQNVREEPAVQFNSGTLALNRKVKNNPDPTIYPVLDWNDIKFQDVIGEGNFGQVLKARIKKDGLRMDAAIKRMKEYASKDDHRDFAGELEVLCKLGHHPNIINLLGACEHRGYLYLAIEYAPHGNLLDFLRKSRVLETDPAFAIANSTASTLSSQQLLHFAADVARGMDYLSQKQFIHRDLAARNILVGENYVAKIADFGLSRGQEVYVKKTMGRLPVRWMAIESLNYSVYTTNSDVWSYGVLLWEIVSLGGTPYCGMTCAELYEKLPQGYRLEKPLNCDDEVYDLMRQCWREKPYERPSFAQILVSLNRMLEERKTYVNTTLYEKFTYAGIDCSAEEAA

[15] = target: Angiopoietin-1 receptor (Homo sapiens) (UniProt Q02763); conditions: at 1 µM
[16] = target: T2, Non-receptor tyrosine-protein kinase TNK1 (Homo sapiens) (UniProt Q13470); conditions: at 0.1 µM
T2 sequence (whole entry): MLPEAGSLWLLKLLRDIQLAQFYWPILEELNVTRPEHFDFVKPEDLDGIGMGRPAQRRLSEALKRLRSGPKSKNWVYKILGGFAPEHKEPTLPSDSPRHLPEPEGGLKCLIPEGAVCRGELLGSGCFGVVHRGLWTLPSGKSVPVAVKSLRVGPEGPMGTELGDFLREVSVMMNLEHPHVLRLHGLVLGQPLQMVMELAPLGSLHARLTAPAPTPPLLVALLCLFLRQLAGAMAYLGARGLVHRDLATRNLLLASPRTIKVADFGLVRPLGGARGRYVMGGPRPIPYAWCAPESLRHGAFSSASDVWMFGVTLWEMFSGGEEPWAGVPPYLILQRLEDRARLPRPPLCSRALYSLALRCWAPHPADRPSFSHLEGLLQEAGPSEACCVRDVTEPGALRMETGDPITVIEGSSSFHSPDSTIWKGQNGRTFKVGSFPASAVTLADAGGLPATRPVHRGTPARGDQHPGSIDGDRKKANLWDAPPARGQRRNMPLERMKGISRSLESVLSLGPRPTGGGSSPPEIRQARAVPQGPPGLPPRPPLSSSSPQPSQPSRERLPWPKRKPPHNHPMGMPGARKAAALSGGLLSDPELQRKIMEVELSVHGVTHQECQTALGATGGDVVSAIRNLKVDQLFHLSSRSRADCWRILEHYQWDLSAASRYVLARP

[17] = target: T2, Non-receptor tyrosine-protein kinase TNK1 (Homo sapiens); conditions: at 1 µM
[18] = target: Activated CDC42 kinase 1 (Homo sapiens) (UniProt Q07912); conditions: at 0.1 µM
Chain of Activated CDC42 kinase 1 (Homo sapiens) (Q07912 whole entry, looked up): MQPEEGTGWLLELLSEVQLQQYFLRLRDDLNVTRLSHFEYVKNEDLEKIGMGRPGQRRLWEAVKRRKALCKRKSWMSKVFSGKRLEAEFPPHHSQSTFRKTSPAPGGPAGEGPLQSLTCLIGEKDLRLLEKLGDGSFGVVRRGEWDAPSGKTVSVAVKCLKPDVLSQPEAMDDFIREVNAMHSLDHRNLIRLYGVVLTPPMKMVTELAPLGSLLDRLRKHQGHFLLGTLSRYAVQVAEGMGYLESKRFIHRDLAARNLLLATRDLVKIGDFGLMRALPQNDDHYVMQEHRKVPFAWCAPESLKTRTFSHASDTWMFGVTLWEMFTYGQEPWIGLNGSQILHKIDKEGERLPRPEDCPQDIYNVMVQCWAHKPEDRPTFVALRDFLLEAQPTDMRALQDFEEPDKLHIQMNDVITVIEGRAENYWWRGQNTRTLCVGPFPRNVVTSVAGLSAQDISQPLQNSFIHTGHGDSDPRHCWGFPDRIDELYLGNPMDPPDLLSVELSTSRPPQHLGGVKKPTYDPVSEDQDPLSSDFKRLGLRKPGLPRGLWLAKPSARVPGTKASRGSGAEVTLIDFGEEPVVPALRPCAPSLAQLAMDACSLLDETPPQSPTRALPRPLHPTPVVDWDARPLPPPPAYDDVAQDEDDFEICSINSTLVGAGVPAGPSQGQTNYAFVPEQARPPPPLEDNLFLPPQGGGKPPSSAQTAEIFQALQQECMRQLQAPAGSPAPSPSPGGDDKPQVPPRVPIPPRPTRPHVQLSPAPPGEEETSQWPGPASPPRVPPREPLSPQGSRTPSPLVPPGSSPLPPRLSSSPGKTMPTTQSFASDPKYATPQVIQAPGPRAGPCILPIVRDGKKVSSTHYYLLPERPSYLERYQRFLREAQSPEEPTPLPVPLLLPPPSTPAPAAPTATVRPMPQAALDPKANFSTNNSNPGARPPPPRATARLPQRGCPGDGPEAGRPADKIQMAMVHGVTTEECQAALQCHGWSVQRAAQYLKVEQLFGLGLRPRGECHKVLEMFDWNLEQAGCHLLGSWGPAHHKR

[19] = target: Activated CDC42 kinase 1 (Homo sapiens) (UniProt Q07912); conditions: at 1 µM
[20] = target: High affinity nerve growth factor receptor (Homo sapiens) (UniProt P04629); conditions: at 0.1 µM;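 also: each value is a mean of replicate percent inhibition readings against TRKA kinase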

Structure (SMILES) | inhibition [1] [%] | inhibition [2] [%] | inhibition [3] [%] | inhibition [4] [%] | inhibition [5] [%] | inhibition [6] [%] | inhibition [7] [%] | inhibition [8] [%] | inhibition [9] [%] | inhibition [10] [%] | inhibition [11] [%] | inhibition [12] [%] | inhibition [13] [%] | inhibition [14] [%] | inhibition [15] [%] | inhibition [16] [%] | inhibition [17] [%] | inhibition [18] [%] | inhibition [19] [%] | inhibition [20] [%]
[O-][S+]1CCN(Cc2ccc(-c3ccc4ncnc(Nc5ccc(OCc6cccc(F)c6)c(Cl)c5)c4c3)o2)CC1 | 9.63 | 3.82 | 6.8 | 4.15 | 2.36 | 8.56 | 10.2 | 0.4 | -1.62 | 2.13 | 0.31 | 2.12 | 4.55 | 3.66 | 5.42 | 2.94 | 11.7 | 1.61 | 1.32 | 3.52
Cc1cccc2c1NC(=O)/C2=N\Nc1ccc(S(N)(=O)=O)cc1 | 18.8 | 4.93 | 2.48 | 2.26 | 1.51 | 4.47 | 6.45 | -0.7 | -2.11 | 3.45 | -1.74 | 5.22 | 7.22 | 1.65 | 1.24 | 2.15 | 5.82 | 1.06 | 1.59 | 4.96
NC(=O)c1sc(-n2cnc3ccc(C(F)(F)F)cc32)cc1OCc1ccccc1Br | 11.1 | 4.35 | 5.41 | 3.4 | 9.36 | 1.66 | 10.1 | -1.61 | -2.09 | -5.63 | 0.09 | 2.5 | 2.78 | 2.27 | 3.55 | 1.47 | 9.04 | 0.36 | 0.65 | 4.01
COC(=O)c1sc(-n2cnc3cc(OC)c(OC)cc32)cc1OCc1ccccc1C(F)(F)F | 52.3 | 0.58 | 1.46 | 6.32 | 12.3 | 1.51 | 24.7 | -2.13 | -3.45 | -5.15 | 1.09 | 3.18 | 6.98 | 4.13 | 14.3 | 8.49 | 4.49 | 0.92 | 5.56 | 3.76
COC(=O)Nc1nc2ccc(Oc3ccc(NC(=O)Nc4cccc(Cl)c4)cc3)cc2[nH]1 | 79.7 | 2.59 | 6.24 | 1.51 | 2.59 | 4.21 | 1.43 | -2.84 | -1.42 | 0.41 | 0.56 | -0.16 | 1.83 | 17.1 | 44.7 | 2.25 | 7.76 | 0.12 | -0.32 | 15.6
Cc1cccc(Nc2ncc(-c3ccccc3)o2)c1 | 6.11 | 3.38 | -0.6 | 6.3 | 7.89 | 8.62 | 19.3 | 0.16 | -0.12 | 1.35 | 2.98 | 6.33 | 4.84 | 5.06 | 4.9 | 1.78 | 4.17 | 1.1 | 3.4 | 0.19
O=C(O[C@H]1CN[C@H](C#Cc2cc3ncnc(Nc4ccc(Cc5ccccc5)cc4)c3s2)C1)N1CCOCC1 | 4.61 | 2.34 | 3.27 | -0.61 | 2.78 | 3.84 | 7.75 | -3.02 | -2.02 | -0.1 | -3.86 | -0.07 | 4.05 | -0.43 | 2.3 | 0.66 | 5.45 | 0.74 | 0.96 | 1.4
COC(=O)Nc1nc2ccc(S(=O)(=O)c3ccc(NC(=O)Nc4cc(C(F)(F)F)ccc4F)cc3)cc2[nH]1 | 0.06 | 0.24 | 1.14 | 2.51 | 3.41 | 7.41 | 6.38 | -0.37 | -3.26 | 1.38 | 0.05 | 3.65 | 2.49 | 5.47 | 10.9 | -0.2 | -6.28 | 0.69 | 0.6 | 1.94
CC1=C(C(=O)Nc2cc(Cl)c3[nH]ncc3c2)C(c2ccc(C(F)(F)F)cc2)CC(=O)N1 (stereo not given) | 18.1 | 13.4 | 11.4 | 4.57 | 6.5 | 1.84 | 30.8 | -1.35 | 3.11 | -2.63 | 1.05 | 3.36 | 6.05 | 4.83 | 5.04 | 4.45 | 3.87 | 0.65 | 2.37 | 3.77
CNC(=O)c1cccc(C#Cc2cncnc2Nc2ccc(OCc3cccc(F)c3)c(Cl)c2)c1 | 20.7 | 0.58 | 0.88 | -2.5 | 1.03 | -0.84 | 5.22 | 0.46 | 1.17 | -6.37 | 0.47 | 0.86 | 2.99 | -0.1 | 2.32 | -0.06 | 10.8 | -0.6 | 0.21 | -0.85
N#Cc1c(NC(=O)CN2CCOCC2)sc2c1CCCC2 | 8.63 | -0.19 | 6.37 | 6.7 | 13 | -1.56 | 7.9 | -1.35 | 0.73 | -0.42 | -1.53 | 3.74 | 7.22 | 2.61 | 4.26 | 3.32 | 8.64 | 1.58 | 3.21 | 3.46
COc1ccc2c(-c3ccnc(Nc4cccc(OC(F)(F)F)c4)n3)cnn2n1 | 11.9 | 2.53 | 9.83 | 11.1 | 46.5 | 5.55 | 23.6 | -1.28 | 1.58 | -2.58 | -3.35 | 6.32 | 11.9 | 1.4 | 4.58 | 9.21 | 45 | 1.32 | 3.83 | 4.63
COc1ccc(CNC(=O)c2ccc(-c3cc(-c4nnc(C)o4)ccc3C)cc2)cc1 | 19.9 | 10.5 | 3.7 | 6.1 | 5.4 | 1.18 | 2.9 | 3.8 | 8.13 | 2.81 | 0.6 | 2.72 | 3.52 | 3.37 | 8.26 | 6.31 | 16 | 3.84 | 6 | -2.81
CS(=O)(=O)CCNCc1ccc(-c2ccc3ncnc(Nc4ccc(OCc5ccccc5)c(C(F)(F)F)c4)c3c2)o1 | 6.81 | -2.49 | -4.8 | 3.04 | 6.52 | 6.38 | 7.74 | -2.3 | -1.62 | -2.88 | -5.62 | 0.36 | 3.4 | 0.1 | 4.31 | 1.84 | 9.92 | 0.97 | 1.65 | 2
